The structures appear in SMILES notation. The panel holds about 83,000 compounds, 20% with a hit somewhere; the sample as a whole holds those more often.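 Interpretation: 100, growth as untreated; towards 0, rising growth inhibition; 0, no net growth; 0 to -100, cell death. Compounds scoring below 10 were considered active.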 Values without a mark were called inactive. Activity calls are given as the source filed them.

This test deals with HL-60(TB) leukemia. The experiment in a line: NCI-60 one-dose screen, 48 h (100 = growth as untreated, 0 = no growth, -100 = all killed). The note with it: 10 µM unless noted.
With `C#CCOc1ccc2ncnc(Nc3cccc(CNC(=O)C=C)c3)c2c1`, the growth was 97.4% [8.25 µM].

Consider `NNCCc1ccc(NC(=O)CCCc2ccc(/C=C/C(=O)NO)cc2)cc1`, for which the growth is 18.3%.

In the case of `O=C(O)c1cccc2oc(-c3ccccc3O)nc12`, the growth was 49.8%.

As for `CC(C)n1nc(C#Cc2cccc(NC(=O)c3cccc(C(F)(F)F)c3)c2)c2c(N)ncnc21`, the growth was -18.9% (active).

Turning to `COc1ncc(-c2ccc3ncnc(Nc4cccc(Cl)c4)c3c2)cc1NS(=O)(=O)C1CC1`, the growth was 36.7%.

As for `COc1cccc2c1c1nc3cc(C)c(C)cc3nc1n2CCN(C)C`, the growth is 15.3%.

Turning to `COc1ccc2c(c1)O/C(=C\c1cccc(OCC(=O)Nc3nc4ccccc4s3)c1)C2=O`, the growth is 40.7%.

In the case of `COc1ccc2nc3ccccc3c(NCCNCC(C)O)c2c1` (stereo not given), the growth is 14.2%.

Turning to `O=C(Nc1ccccc1)C(CCCCN1C(=O)c2ccccc2C1=O)N1C(=O)c2ccccc2C1=O` (stereo not given), the growth is 104%.

With `CN(C)CCOc1ccc(/C(=C(/CCCCCCCCCC[P+](c2ccccc2)(c2ccccc2)c2ccccc2)c2ccccc2)c2ccccc2)cc1`, the growth was -62.1% (active).

For `COc1ccc(OC)c2ncccc12`, the growth was 98.9%.

As for `O=C1/C(=C/c2ccc(Br)cc2)C=C(c2ccccc2)N1CCc1ccccc1`, the growth was 83.8%.

With `NCCOc1ncccc1/C=C1\c2ccccc2-c2ccc(C(F)F)cc21`, the growth is -3.26% (active).

On to `Cc1ccc2c(n1)C(=O)C(Oc1ccc(F)cc1)=CC2=O`, for which the growth is 54%.

On to `CCN1CCN(C(=O)[C@]23CCC(C)(C)C[C@@H]2C2=CC[C@@H]4[C@@]5(C)C/C(=C/c6ccncc6)C(=O)C(C)(C)[C@@H]5CC[C@@]4(C)[C@]2(C)CC3)CC1`, for which the growth was -33.8% (active).

For the compound `NC(=O)c1ccccc1OCC(O)CO` (stereo not given), the growth is 108%.

For the compound `CCC#CC[C@H]1C/C=C2/C(=O)C=C[C@@H]2C/C=C\CCCC(=O)O1`, the growth was -19.1% (active).

With `COc1ccc(Cn2cc(Cn3cc(C=C4C(=O)NC(=O)NC4=O)c4ccccc43)nn2)cc1`, the growth was 82.6%.

With `COc1ccc(-c2nc(SCC(C)C)nc(Nc3ccccc3)c2C#N)cc1`, the growth was 88.6%.

For the compound `CCN(CC)CCOc1nc2c3ccc(Cl)cc3nn2c2ccccc12`, the growth is 19.5%.

With `CC/C=C\C[C@H](F)C/C=C1/C(=O)C=C[C@@H]1C/C=C\CCCC(=O)OC`, the growth was -33.1% (active).

Take `O=C(/C=C/c1cccc(Cl)c1)c1ccc(Nc2nc(Nc3ccc(F)cc3)nc(Nc3ccc(Cl)cc3)n2)cc1`: the growth was 52.8%.

`C#CC[C@@H]1C[C@]2(C)[C@H]3CC[C@@H]4[C@H]5C(C(=C)C)CC[C@]5(C(=O)NCCCCN)CC[C@@]4(C)[C@]3(C)CC[C@H]2C(C)(C)[C@H]1OC(C)=O` (stereo not given in full): the growth is -38.3% (active).

`Cc1nn2c(/C=C3/C(=O)Nc4ccc(Cl)cc43)c(-c3ccccc3)nc2s1`: the growth is 81.5%.

For the compound `CCCCn1c(Cc2ccc(Cl)cc2)nc2cc(OC)c(OC)cc2c1=O`, the growth was 53.7%.

(Values after PubChem BioAssay (NCI).)
